Assay results from PubChem BioAssay.
Activity calls are given as the source filed them. Rule as the data show it, unless noted: active = inhibition above about 80%; inactive = the rest.

Columns and labels:
[1] = LFS_MB_P medulloblastoma growth inhibition, cell-based, chromothripsis tumors, cisplatin or BGB combos (AID 1671449); settings: LFS_MB_P medulloblastoma cells;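 also: cells exposed for 96 hours; 0% = vehicle DMSO and 100% = killing by high DMSO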
[2] = HDN33 neuroblastoma growth inhibition, cell-based, chromothripsis tumors, cisplatin or BGB combos (AID 1671450); settings: HDN33 neuroblastoma cells, stronger effect = higher value;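 also: cells exposed to compound for four days; 0% = vehicle DMSO and 100% = cell killing by high DMSO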
[3] = ICB984 medulloblastoma cell growth inhibition, synergistic combos for chromothripsis tumors, cisplatin or BGB combos (AID 1671451; call rule not given here;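 also: cells exposed for 96 hours before readout; 0% = vehicle DMSO and 100% = killing by high DMSO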); settings: ICB984 medulloblastoma cells, drug combinations, stronger effect = higher value
[4] = LFS_MB_1R medulloblastoma cell growth inhibition, synergistic combos for chromothripsis tumors, cisplatin or BGB combos (AID 1671452); settings: LFS_MB_1R medulloblastoma cells, stronger effect = higher value;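 also: cells exposed for 96 hours before readout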
[5] = HTB85 osteosarcoma cell growth inhibition, synergistic combos for chromothripsis tumors, BGB or cisplatin IC20 combos (AID 1671453); settings: HTB85 osteosarcoma cells, drug combinations, stronger effect = higher value;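 also: cells exposed for 96 hours before readout; 0% = vehicle DMSO and 100% = high DMSO killing control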
[6] = CRL2098 osteosarcoma cell growth inhibition, synergistic combos for chromothripsis tumors, BGB or cisplatin IC20 combos (AID 1671454); settings: CRL2098 osteosarcoma cells, drug combinations, stronger effect = higher value;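 also: cells exposed for 96 h before readout; 0% = vehicle DMSO and 100% = killing by high DMSO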
[7] = HD-MB03 medulloblastoma cell growth inhibition, synergistic combos for chromothripsis tumors, BGB or cisplatin IC20 combos (AID 1671455; in the data active = inhibition above about 83%;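 also: 0% = vehicle DMSO and 100% = high DMSO as cytotoxic control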); settings: HD-MB03 medulloblastoma cells, stronger effect = higher value
[8] = UWB1.289 ovarian carcinoma cell growth inhibition, synergistic combos for chromothripsis tumors, BGB or cisplatin combos (AID 1671456); settings: UWB1.289 ovarian carcinoma cells, stronger effect = higher value;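 also: cells exposed to compound for four days; 0% = vehicle DMSO and 100% = killing by high DMSO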
[9] = LFS_MB_2R medulloblastoma cell growth inhibition, synergistic combos for chromothripsis tumors, cisplatin combos (AID 1671457); settings: LFS_MB_2R medulloblastoma cells, stronger effect = higher value;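 also: cells exposed to compound for four days before readout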
[10] = MDA-MB-436 breast carcinoma cell growth inhibition, synergistic combos for chromothripsis tumors, BGB or cisplatin combos (AID 1671458; call rule not given here;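 also: cells exposed for 96 hours; 0% = vehicle DMSO and 100% = killing by high DMSO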); settings: MDA-MB-436 breast carcinoma growth inhibition, drug combinations, stronger effect = higher value
[11] = UWB1.289_BRCA1 ovarian cancer growth, cell-based, BGB or cisplatin combinations (AID 1671459); settings: UWB1.289 BRCA1 ovarian carcinoma, drug combinations, stronger effect = higher value
[12] = human astrocyte viability loss, single and combined drugs, cytotoxicity control for chromothriptic childhood tumor combination screen, cell-based, BGB or cisplatin IC20 combos (AID 1671460); settings: Human astrocytes, drug combinations, stronger effect = higher value;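 also: cells exposed to compounds for 96 hours before viability readout; 0% = vehicle and 100% = killing control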
[13] = growth inhibition of BT084 medulloblastoma cells, cell-based, ICGC_MB145, cisplatin and BGB IC40 combos (AID 1671461); settings: drug combinations, stronger effect = higher value;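 also: cells exposed to drugs for 96 hours; 0% = vehicle DMSO and 100% = high DMSO full killing control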
[14] = growth inhibition of RCMB18 medulloblastoma cells, cell-based, cisplatin and BGB IC40 combos (AID 1671462); settings: stronger effect = higher value;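 also: cells exposed to compound for four days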
[15] = growth inhibition of CRL1545 osteosarcoma cells, cell-based, cisplatin and BGB IC20 combos (AID 1671464); settings: stronger effect = higher value;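 also: cells exposed to compound for 96 hours before readout; 0% = vehicle DMSO and 100% = high DMSO killing control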
[16] = at 0.5 µM, stronger effect = higher value
[17] = measured here: combination with BGB IC20, at 0.005 µM
[18] = measured here: combination with BGB IC40, at 0.005 µM
[19] = measured here: combination with BGB IC40, at 0.05 µM
[20] = measured here: combination with cisplatin, at 0.5 µM, stronger effect = higher value
[21] = measured here: combination with cisplatin, at 5 µM, stronger effect = higher value
[22] = measured here: with BGB IC20 combination, at 0.5 µM
[23] = measured here: with cisplatin IC20 combination, at 0.5 µM
[24] = measured here: 5 uM single agent, at 5 µM
[25] = measured here: combination with cisplatin, at 0.5 µM
[26] = measured here: combination with cisplatin, at 5 µM
[27] = measured here: with BGB IC20, at 0.5 µM
[28] = measured here: with BGB IC20, at 5 µM
[29] = measured here: with cisplatin IC20, at 0.5 µM
[30] = measured here: with cisplatin IC20, at 5 µM
[31] = measured here: combination with BGB at IC20, at 0.5 µM
[32] = measured here: combination with cisplatin at IC20, at 0.5 µM
[33] = measured here: combo with BGB at IC20, at 0.5 µM
[34] = measured here: combo with cisplatin at IC20, at 0.5 µM
[35] = measured here: inhibition with BGB combination, at 0.05 µM
[36] = measured here: inhibition with cisplatin combination, at 0.05 µM
[37] = measured here: BGB combination, at 0.5 µM
[38] = measured here: BGB combination, at 5 µM
[39] = measured here: cisplatin combination, at 0.5 µM
[40] = measured here: cisplatin combination, at 5 µM
[41] = BGB combination, concentration series, at 5 µM
[42] = cisplatin combination, concentration series, at 5 µM
[43] = measured here: combo with BGB IC20, at 0.5 µM
[44] = measured here: combo with cisplatin IC20, at 0.5 µM
[45] = cisplatin combination, at 0.5 µM
[46] = measured here: BGB IC40 combination 0.05 uM, at 0.05 µM
[47] = measured here: BGB IC40 combination, at 0.05 µM

For `C[n+]1ccc(-c2c3nc(c(-c4cc[n+](C)cc4)c4ccc([nH]4)c(-c4cc[n+](C)cc4)c4nc(c(-c5cc[n+](C)cc5)c5ccc2[nH]5)C=C4)C=C3)cc1`, the inhibition [1, 16] was -16.4% (inactive), the inhibition [1, 17] was 4.93% and the inhibition [1, 18] was -7.27%. The inhibition [1, 19] was 5.45%, the inhibition [1, 20] was -7.43% and the inhibition [1, 21] was 6.44%. The inhibition ([2]; BGB combo, at 5 µM) was -33%, the inhibition ([2]; at 0.5 µM) was -31.4% (inactive) and the inhibition ([2]; cisplatin combo, at 5 µM) was -48.7%. It also gave an inhibition [2, 22] of -41%, an inhibition [2, 23] of -34.4% and an inhibition ([2]; single agent, at 5 µM) of -48.2%. The inhibition ([3]; BGB IC20 combo, at 0.005 µM) was -7.96%, the inhibition ([3]; BGB IC40 combo, at 0.005 µM) was -38.9% and the inhibition ([3]; BGB IC40 combo, at 0.05 µM) was -28.5%. The inhibition ([3]; at 0.5 µM) was -22.5% (inactive), the inhibition ([3]; cisplatin combo, at 0.05 µM) was -33.6% and the inhibition ([3]; cisplatin combo, at 0.5 µM) was -35.2%. The inhibition ([3]; cisplatin combo, at 5 µM) was -30.8%, the inhibition [3, 24] was -3.94% and the inhibition ([4]; at 0.5 µM) was -33.2% (inactive). It also gave an inhibition [4, 19] of -38.7%, an inhibition [4, 25] of -36.8% and an inhibition [4, 26] of -24.6%. For the same molecule, the inhibition ([5]; at 0.5 µM) was -31.3% (inactive), the inhibition [5, 27] was -48.7% and the inhibition [5, 28] was -28.8%. For the same molecule, the inhibition [5, 29] was -29.2%, the inhibition [5, 30] was 1.2% and the inhibition ([5]; single agent, at 5 µM) was -24.3%. The inhibition ([6]; at 0.5 µM) was -75.6% (inactive), the inhibition [6, 31] was -55.7% and the inhibition [6, 32] was -59.6%. For the same molecule, the inhibition ([7]; at 0.5 µM) was -18.1% (inactive), the inhibition [7, 33] was -21.5% and the inhibition [7, 34] was -12.4%. The inhibition ([8]; at 0.5 µM) was -15% (inactive), the inhibition [8, 35] was -39.4% and the inhibition [8, 36] was -10%. The inhibition ([9]; at 0.5 µM) was -18.1% (inactive), the inhibition [9, 25] was -16.6% and the inhibition [9, 26] was -12.4%. The inhibition ([10]; at 0.5 µM) was -9.73% (inactive), the inhibition [10, 37] was -10.7% and the inhibition [10, 38] was -18%. It also gave an inhibition [10, 39] of -7.22%, an inhibition [10, 40] of -11.9% and an inhibition [11, 41] of -36.3%. The inhibition ([11]; at 0.5 µM) was -17.4% (inactive), the inhibition [11, 42] was -6.54% and the inhibition ([12]; at 0.5 µM) was -1.53% (inactive). For the same molecule, the inhibition [12, 43] was 4.28%, the inhibition [12, 44] was 3.89% and the inhibition ([13]; at 0.5 µM) was -2.03% (inactive). For the same molecule, the inhibition [13, 45] was -16.4%, the inhibition ([13]; cisplatin combination, at 5 µM) was 4.22% and the inhibition [13, 46] was -24.6%. For the same molecule, the inhibition ([13]; single agent, at 5 µM) was -14.3%, the inhibition ([14]; at 0.5 µM) was -13.6% (inactive) and the inhibition ([14]; cisplatin combo, at 5 µM) was 1.63%. It also gave an inhibition [14, 47] of -15.7%, an inhibition [14, 25] of -4.98% and an inhibition ([14]; single agent, at 5 µM) of -32.1%. For the same molecule, the inhibition ([15]; at 0.5 µM) was -40.2% (inactive), the inhibition [15, 22] was -36.3% and the inhibition [15, 23] was -42.2%. For the same molecule, the inhibition ([15]; single agent, at 0.05 µM) was -36.8% and the inhibition ([15]; single agent, at 5 µM) was 45%.
For `CC1CNC(=O)NC1=O` (stereo unspecified), the inhibition [1, 16] was -30.6% (inactive), the inhibition [1, 17] was -22% and the inhibition [1, 18] was -7.63%. It also gave an inhibition [1, 19] of -15.7%, an inhibition [1, 20] of -39.2% and an inhibition [1, 21] of -13.3%. The inhibition ([2]; BGB combo, at 5 µM) was -40.2%, the inhibition ([2]; at 0.5 µM) was -17.3% (inactive) and the inhibition ([2]; cisplatin combo, at 5 µM) was -24%. The inhibition [2, 22] was -4.75%, the inhibition [2, 23] was -15.4% and the inhibition ([2]; single agent, at 5 µM) was 2.08%. The inhibition ([3]; BGB IC20 combo, at 0.005 µM) was -33.2%, the inhibition ([3]; BGB IC40 combo, at 0.005 µM) was -36.3% and the inhibition ([3]; BGB IC40 combo, at 0.05 µM) was -20.7%. For the same molecule, the inhibition ([3]; at 0.5 µM) was -43.5% (inactive), the inhibition ([3]; cisplatin combo, at 0.05 µM) was -20.7% and the inhibition ([3]; cisplatin combo, at 0.5 µM) was -62.7%. For the same molecule, the inhibition ([3]; cisplatin combo, at 5 µM) was -40.7%, the inhibition [3, 24] was -37.5% and the inhibition ([4]; at 0.5 µM) was -30.6% (inactive). The inhibition [4, 19] was -35.2%, the inhibition [4, 25] was 5.53% and the inhibition [4, 26] was 23.2%. For the same molecule, the inhibition ([5]; at 0.5 µM) was -31.7% (inactive), the inhibition [5, 27] was -55.6% and the inhibition [5, 28] was -9.18%. The inhibition [5, 29] was -36.4%, the inhibition [5, 30] was -7.78% and the inhibition ([5]; single agent, at 5 µM) was -19.6%. The inhibition ([6]; at 0.5 µM) was -81.6% (inactive), the inhibition [6, 31] was -71.8% and the inhibition [6, 32] was -130%. The inhibition ([7]; at 0.5 µM) was 7.56% (inactive), the inhibition [7, 33] was 12% and the inhibition [7, 34] was 16.9%. The inhibition ([8]; at 0.5 µM) was -15.4% (inactive), the inhibition [8, 35] was -40% and the inhibition [8, 36] was -20.8%. The inhibition ([9]; at 0.5 µM) was -25.2% (inactive), the inhibition [9, 25] was -28% and the inhibition [9, 26] was -26.8%. The inhibition ([10]; at 0.5 µM) was -18.9% (inactive), the inhibition [10, 37] was -18.5% and the inhibition [10, 38] was -17.9%. For the same molecule, the inhibition [10, 39] was -32%, the inhibition [10, 40] was -4.6% and the inhibition [11, 41] was 1.37%. For the same molecule, the inhibition ([11]; at 0.5 µM) was -11% (inactive), the inhibition [11, 42] was 10.9% and the inhibition ([12]; at 0.5 µM) was 12.2% (inactive). For the same molecule, the inhibition [12, 43] was 9.11%, the inhibition [12, 44] was 12% and the inhibition ([13]; at 0.5 µM) was -12.5% (inactive). The inhibition [13, 45] was -19.5%, the inhibition ([13]; cisplatin combination, at 5 µM) was -47.1% and the inhibition [13, 46] was -27%. For the same molecule, the inhibition ([13]; single agent, at 5 µM) was -16.6%, the inhibition ([14]; at 0.5 µM) was -12% (inactive) and the inhibition ([14]; cisplatin combo, at 5 µM) was -15.1%. The inhibition [14, 47] was -20.6%, the inhibition [14, 25] was -13.2% and the inhibition ([14]; single agent, at 5 µM) was -49.2%. For the same molecule, the inhibition ([15]; at 0.5 µM) was -21.8% (inactive), the inhibition [15, 22] was -10.4% and the inhibition [15, 23] was -27.5%. The inhibition ([15]; single agent, at 0.05 µM) was 3.21% and the inhibition ([15]; single agent, at 5 µM) was -10.2%.
